Data taken from the supplement of paper PMC12645437, “Orthogonal IMiD-Degron Pairs Induce Selective Protein Degradation in Cells” (ACS Chemical Biology, 2025).
The full ranking holds about 8,300 sequences; the median of “log2 fold change of degron read counts, EGFP-low vs EGFP+ sorted cells (limma voom), compound-induced degradation” is about -1.1, and the highest 2% start at about 3.2. The full list was thinned out, with the highest values kept by preference.

T1: CRBN, Q96SW2
T1 chain: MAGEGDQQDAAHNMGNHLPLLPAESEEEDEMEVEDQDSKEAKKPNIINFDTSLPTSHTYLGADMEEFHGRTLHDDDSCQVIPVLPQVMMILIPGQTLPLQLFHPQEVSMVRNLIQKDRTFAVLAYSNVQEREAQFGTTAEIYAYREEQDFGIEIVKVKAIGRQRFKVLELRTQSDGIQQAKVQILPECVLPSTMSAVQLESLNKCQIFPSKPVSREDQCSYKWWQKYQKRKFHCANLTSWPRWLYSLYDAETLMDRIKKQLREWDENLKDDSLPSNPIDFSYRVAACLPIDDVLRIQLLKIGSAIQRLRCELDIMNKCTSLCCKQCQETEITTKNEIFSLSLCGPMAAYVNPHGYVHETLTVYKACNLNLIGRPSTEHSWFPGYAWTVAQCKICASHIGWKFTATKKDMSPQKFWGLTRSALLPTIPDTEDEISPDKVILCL


Biological target: T1, CRBN, Q96SW2
Assay: log2 fold change of degron read counts, EGFP-low vs EGFP+ sorted cells (limma voom), compound-induced degradation; higher = more compound-induced degradation of the degron-EGFP fusion; degrons are variants of IKZF1/3 zinc finger 2; compound dose not given here
Conditions: Jurkat, 18 h
[1] = compound: compound 19 (5-tert-butyl-thalidomide)
[2] = compound: compound 22 (5-morpholino-thalidomide)
[3] = compound: compound 33 (diphenyl IMiD analogue)
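Note: pooled lentiviral library of zinc finger degron-EGFP fusions in mCherry-positive Jurkat cells, FACS-sorted after compound exposure, with degron abundance counted by next-generation sequencing.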

Row | Sequence | log2 fold change of degron read counts [1] | log2 fold change of degron read counts [2] | log2 fold change of degron read counts [3] | log2 fold change of degron read counts (compound: thalidomide)
1 | FTCNQCGRMFTQKGNLLRHIKL [46F_47T_49N_50Q_52G_53R_54M_55F_67L_, Q9UKT9] | -2.42 | -2.23 | -3.36 | -2.15
2 | FKCPVCGANFTQKGNLLRHIKL [46F_47K_49P_50V_52G_53A_54N_55F_67L_, Q9UKT9] | -1.23 | -1.7 | -1.75 | -0.842
3 | FFCNVCGASFTQKGNLLRHIKL [46F_47F_49N_50V_52G_53A_54S_55F_67L_, Q9UKT9] | 0.714 | 1.8 | 0.537 | -0.573
4 | FWCNVCGATFTQKGNLLRHIKL [46F_47W_49N_50V_52G_53A_54T_55F_67L_, Q9UKT9] | -0.873 | 1.95 | 0.03 | -1.73
5 | FVCEICGHWFTQKGNLLRHIKL [46F_47V_49E_50I_52G_53H_54W_55F_67L_, Q9UKT9] | -4.05 | -5.4 | -3.27 | -3.37
6 | FCCNVCGAIFTQKGNLLRHIKL [46F_47C_49N_50V_52G_53A_54I_55F_67L_, Q9UKT9] | -0.872 | -0.605 | 1.29 | -0.21
7 | FRCDVCGAKFTQKGNLLRHIKL [46F_47R_49D_50V_52G_53A_54K_55F_67L_, Q9UKT9] | -1.66 | -1.94 | -0.967 | -0.732
8 | FFCEICGHQFTQKGNLLRHIKL [46F_47F_49E_50I_52G_53H_54Q_55F_67L_, Q9UKT9] | -2.47 | -1.41 | -2.03 | -3.11
9 | FCCPVCGAYFTQKGNLLRHIKL [46F_47C_49P_50V_52G_53A_54Y_55F_67L_, Q9UKT9] | 0.773 | 0.428 | 1.38 | 0.899
10 | LKCEICGFSCTQKGNLLRHIKL [46L_47K_49E_50I_52G_53F_54S_55C_67L_, Q9UKT9] | 1.07 | -1.26 | -1.41 | 0.762
11 | LTCEICGFSCTQKGNLLRHIKL [46L_47T_49E_50I_52G_53F_54S_55C_67L_, Q9UKT9] | 2.45 | 3.22 | 2.39 | 3.2
12 | LICEICGFSCTQKGNLLRHIKL [46L_47I_49E_50I_52G_53F_54S_55C_67L_, Q9UKT9] | 1.33 | 3.02 | 2.39 | 3.24
13 | LYCEICGFSCTQKGNLLRHIKL [46L_47Y_49E_50I_52G_53F_54S_55C_67L_, Q9UKT9] | 3.63 | 3.7 | 3.1 | 2.45
14 | LMCEICGFSCTQKGNLLRHIKL [46L_47M_49E_50I_52G_53F_54S_55C_67L_, Q9UKT9] | 1.25 | 2.14 | 2.59 | 2.36
15 | LFCEICGFSCTQKGNLLRHIKL [46L_47F_49E_50I_52G_53F_54S_55C_67L_, Q9UKT9] | 3.66 | 3.51 | 2.53 | 2.79
16 | LCCEICGFSCTQKGNLLRHIKL [46L_47C_49E_50I_52G_53F_54S_55C_67L_, Q9UKT9] | 2.55 | 2.37 | 1.93 | 2.56
17 | FWCEICGHWFTQKGNLLRHIKL [46F_47W_49E_50I_52G_53H_54W_55F_67L_, Q9UKT9] | -1.25 | -1.77 | -1.42 | -1.28
18 | FVCEICGAWFTQKGNLLRHIKL [46F_47V_49E_50I_52G_53A_54W_55F_67L_, Q9UKT9] | -1.2 | -0.828 | 0.741 | 0.583
